In PubChem BioAssay one finds composite z-score and z-score data, which are given here for 5 molecules.

A short description of assay [1]: small molecules captured by biotinylated probe aFSTL3 – biochemical, small-molecule microarray, fluorescence 635/667, stem cell growth factor project, primary screen (AID 1064).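 Further: measures binding of the biotinylated anti-FSTL3 antibody to printed compounds.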 Particulars: higher = more signal.
Assay [2] can be described thus: binders from COS7 lysate, DM2A8 probe, primary screen, torsin A project, cell lysate, small-molecule microarray, fluorescence 635/667 (AID 1065). Conditions: higher = more signal, COS7 lysate expressing mutant human TOR1A.
Assay [3] can be described thus: small molecules captured by biotinylated probe aFGF2 – biochemical, small-molecule microarray, fluorescence 635/667, stem cell growth factor project, primary screen (AID 1067).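 Further: measures binding of biotinylated aFGF2 protein to printed compounds on slides; z-score merges feature fluorescence and signal-to-noise across triplicate slides.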 Conditions: higher = more signal.
The nature of assay [4]: small molecules captured by biotinylated probe aFGF10 – biochemical, small-molecule microarray, fluorescence 635/667, stem cell growth factor project, primary screen (AID 1071).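 Further: score merges 667 nm spot intensity and signal to noise from triplicate slides.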 Particulars: higher = more signal.
For assay [5], the target named is Neurogenic locus notch homolog protein 2 (Homo sapiens) (UniProt Q04721). Nature of the assay: small molecules binding Notch2 protein – biochemical, small-molecule microarray, 635 nm fluorescence, stem cell growth factors, primary screen (AID 1073). Particulars: higher = more signal.
Neurogenic locus notch homolog protein 2 (Homo sapiens), sequence (Q04721 whole entry, looked up, canonical isoform): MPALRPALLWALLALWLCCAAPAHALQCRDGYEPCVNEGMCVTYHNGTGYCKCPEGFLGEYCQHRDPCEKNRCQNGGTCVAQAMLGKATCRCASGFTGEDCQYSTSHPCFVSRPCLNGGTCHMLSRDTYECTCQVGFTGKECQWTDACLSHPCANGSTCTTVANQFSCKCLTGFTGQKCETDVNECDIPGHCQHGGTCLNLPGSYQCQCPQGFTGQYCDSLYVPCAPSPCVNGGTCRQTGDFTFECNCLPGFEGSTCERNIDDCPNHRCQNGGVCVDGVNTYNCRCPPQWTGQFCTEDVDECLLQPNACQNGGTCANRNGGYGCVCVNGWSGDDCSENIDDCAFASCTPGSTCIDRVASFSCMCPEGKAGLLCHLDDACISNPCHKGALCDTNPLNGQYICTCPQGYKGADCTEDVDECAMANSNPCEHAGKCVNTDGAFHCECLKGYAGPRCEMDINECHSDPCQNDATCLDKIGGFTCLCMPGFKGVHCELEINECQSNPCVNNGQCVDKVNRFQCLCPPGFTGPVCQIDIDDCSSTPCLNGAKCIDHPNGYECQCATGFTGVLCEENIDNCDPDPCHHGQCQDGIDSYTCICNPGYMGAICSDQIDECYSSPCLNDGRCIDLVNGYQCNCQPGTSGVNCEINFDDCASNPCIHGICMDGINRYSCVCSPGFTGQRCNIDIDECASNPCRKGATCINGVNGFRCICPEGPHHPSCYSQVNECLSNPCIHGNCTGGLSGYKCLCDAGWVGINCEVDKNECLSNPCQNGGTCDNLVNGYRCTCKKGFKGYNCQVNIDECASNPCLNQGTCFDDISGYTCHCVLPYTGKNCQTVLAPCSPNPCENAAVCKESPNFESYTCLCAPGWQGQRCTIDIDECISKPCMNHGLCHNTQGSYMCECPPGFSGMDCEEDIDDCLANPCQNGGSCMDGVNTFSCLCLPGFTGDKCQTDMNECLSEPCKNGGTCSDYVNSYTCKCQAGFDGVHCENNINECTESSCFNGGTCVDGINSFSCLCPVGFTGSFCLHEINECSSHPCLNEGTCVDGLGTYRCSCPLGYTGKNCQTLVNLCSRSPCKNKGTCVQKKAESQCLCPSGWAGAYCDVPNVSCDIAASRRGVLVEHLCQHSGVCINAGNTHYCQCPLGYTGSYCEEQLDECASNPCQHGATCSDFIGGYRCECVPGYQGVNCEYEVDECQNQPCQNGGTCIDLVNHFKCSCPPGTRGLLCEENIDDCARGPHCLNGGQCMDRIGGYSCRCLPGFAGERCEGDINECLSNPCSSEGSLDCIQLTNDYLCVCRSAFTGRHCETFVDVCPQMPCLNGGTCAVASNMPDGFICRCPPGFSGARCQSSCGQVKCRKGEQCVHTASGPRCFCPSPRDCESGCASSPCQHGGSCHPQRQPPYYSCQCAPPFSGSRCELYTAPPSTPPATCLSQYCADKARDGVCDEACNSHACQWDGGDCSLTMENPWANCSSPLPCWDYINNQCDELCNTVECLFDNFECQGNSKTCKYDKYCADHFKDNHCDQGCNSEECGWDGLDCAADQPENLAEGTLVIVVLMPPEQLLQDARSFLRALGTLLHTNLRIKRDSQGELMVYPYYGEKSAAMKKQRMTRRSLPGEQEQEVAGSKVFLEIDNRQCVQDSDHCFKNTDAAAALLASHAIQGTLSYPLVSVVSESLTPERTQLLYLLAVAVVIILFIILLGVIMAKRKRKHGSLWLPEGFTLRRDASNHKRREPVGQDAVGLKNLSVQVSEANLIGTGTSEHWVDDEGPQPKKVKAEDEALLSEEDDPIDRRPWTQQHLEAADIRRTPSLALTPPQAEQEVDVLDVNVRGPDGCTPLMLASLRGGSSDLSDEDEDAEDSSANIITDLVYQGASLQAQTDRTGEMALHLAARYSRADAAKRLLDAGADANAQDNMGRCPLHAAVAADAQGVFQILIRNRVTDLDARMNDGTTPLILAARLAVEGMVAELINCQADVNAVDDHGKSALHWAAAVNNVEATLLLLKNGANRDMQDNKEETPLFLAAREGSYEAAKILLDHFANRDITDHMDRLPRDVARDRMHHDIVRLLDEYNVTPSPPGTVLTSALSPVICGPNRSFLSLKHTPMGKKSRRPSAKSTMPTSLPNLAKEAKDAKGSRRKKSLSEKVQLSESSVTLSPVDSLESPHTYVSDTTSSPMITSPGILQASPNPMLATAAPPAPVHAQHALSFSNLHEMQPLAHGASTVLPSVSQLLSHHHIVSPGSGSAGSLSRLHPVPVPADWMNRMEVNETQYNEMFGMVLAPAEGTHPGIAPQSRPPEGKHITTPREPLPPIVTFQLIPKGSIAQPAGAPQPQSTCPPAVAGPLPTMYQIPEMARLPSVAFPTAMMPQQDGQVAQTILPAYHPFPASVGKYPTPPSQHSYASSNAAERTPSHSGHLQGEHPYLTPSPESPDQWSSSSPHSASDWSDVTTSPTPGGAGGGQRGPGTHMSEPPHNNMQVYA
Assay [6] deals with Pro-neuregulin-1, membrane-bound isoform (Homo sapiens) (UniProt Q02297). The experiment in a line: small molecules binding neuregulin-1 protein – biochemical, small-molecule microarray, fluorescence 635/667, psychiatric disease protein project, primary screen (AID 1075).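 Further: score combines 667 nm spot fluorescence with signal to noise.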 Conditions: NRG1 binding, 635 nm fluorescence, higher = more signal.
For assay [7], the system named is Neuregulin-1 EGF-like domain. The experiment in a line: small molecules binding NRG1 EGF domain – biochemical, small-molecule microarray, 635 nm fluorescence, primary screen (AID 1081).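 Further: binding of the protein to compounds printed on small-molecule microarray slides.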 Conditions: higher = more signal.
Assay [8] can be described thus: FRG1 expression reporter modulators in myotubes – cell-based, C2C12 myotubes, firefly/Renilla luciferase, luminescence, FRG1 inhibition for FSHD, primary screen (AID 1084). Particulars: FRG1 promoter luciferase, higher = more signal, called active from +8 up or from −8 down.
Assay [9] in a line: small molecules captured by biotinylated probe aFST – biochemical, small-molecule microarray, fluorescence 635/667, stem cell growth factor project, primary screen (AID 1086).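 Further: score merges 667 nm fluorescence with signal-to-noise of each printed compound spot.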 Particulars: higher = more signal.
Assay [10] can be described thus: binders of probe aHhip on microarray, primary screen, stem cell growth factor project, biochemical, small-molecule microarray, fluorescence 635/667 (AID 1087).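 Further: score merges spot fluorescence at 667nm with spot signal to noise ratio.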 Particulars: higher = more signal.
For assay [11], the system named is PRMT1 (protein arginine N-methyltransferase 1). Nature of the assay: small molecules binding arginine methyltransferase PRMT1 – biochemical, small-molecule microarray, 635 nm fluorescence, primary screen (AID 1088).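 Further: binding of Prmt1 protein to compounds spotted on small-molecule microarray slides.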 Conditions: higher = more signal.
A short description of assay [12]: growth effects on S. cerevisiae YJM789 – YJM789 clinical isolate, OD600, 24 h, basal, primary screen (AID 1089).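 Further: growth of clinical yeast isolate S. cerevisiae YJM 789 seeded 1000 cells per well; test concentration not given here.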 Conditions: higher = more signal, called active from +8 up or from −8 down.
Assay [13] in a line: S. pombe growth modifiers, basal conditions – strain 972, OD600, 24 h, no modulator, primary screen (AID 1090).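 Further: basal condition with compound alone and no growth modifier present; test concentration not given here.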 Conditions: S. pombe 972 growth, higher = more signal, called active from +8 up or from −8 down.
A short description of assay [14]: budding yeast growth modifiers under rapamycin – strain BY4716, OD600, 96 h, primary screen (AID 1091). Further: test concentration not given here. Particulars: S. cerevisiae BY4716 + rapamycin, higher = more signal, called active from +8 up or from −8 down.
Assay [15] concerns the target Torsin-1A-interacting protein 2 (Homo sapiens) (UniProt Q8NFQ8). Nature of the assay: small molecules binding lysate-expressed LULL1 – cell lysate, human LULL1 lysate, 635/667 nm fluorescence, primary screen (AID 1092).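 Further: probe is lysate of COS7 cells overexpressing human LULL1; score merges per-feature 667 nm fluorescence with signal-to-noise.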 Conditions: small-molecule microarray, hLULL1 lysate binding, 635 nm fluorescence; higher = more signal.
Assay [16] can be described thus: optical density change of DRC41 E. coli – strain DRC41, OD650, 24 h, E. coli filamentation project, primary screen (AID 1093).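 Further: MC1000 strain lacking acrAB efflux and sulA so SOS filamentation is blocked; test concentration not given here.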 Particulars: E. coli DRC41 growth, higher = more signal, called active from +8 up or from −8 down.
Assay [17] in a line: probe aLefty2 binding to arrayed compounds – biochemical, biotinylated probe, 635/667 nm fluorescence, primary screen (AID 1094).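 Further: score merges spot fluorescence near 667 nm with spot signal-to-noise ratio.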 Particulars: small-molecule microarray, higher = more signal.
Assay [18] relates to Noggin (protein binding on small-molecule microarray). The experiment in a line: small molecules binding Noggin protein – biochemical, 635/667 nm fluorescence, primary screen (AID 1095).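 Further: score merges 667 nm feature fluorescence with signal to noise over triplicate slides.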 Conditions: 635 nm fluorescence, higher = more signal.
For assay [19], the target named is Neurogenic locus notch homolog protein 3 (Homo sapiens) (UniProt Q9UM47). The experiment in a line: small molecules binding NOTCH3 protein – biochemical, 635/667 nm fluorescence, primary screen (AID 1096). Conditions: small-molecule microarray, 635 nm fluorescence, higher = more signal.
Neurogenic locus notch homolog protein 3 (Homo sapiens), sequence (Q9UM47 whole entry, looked up): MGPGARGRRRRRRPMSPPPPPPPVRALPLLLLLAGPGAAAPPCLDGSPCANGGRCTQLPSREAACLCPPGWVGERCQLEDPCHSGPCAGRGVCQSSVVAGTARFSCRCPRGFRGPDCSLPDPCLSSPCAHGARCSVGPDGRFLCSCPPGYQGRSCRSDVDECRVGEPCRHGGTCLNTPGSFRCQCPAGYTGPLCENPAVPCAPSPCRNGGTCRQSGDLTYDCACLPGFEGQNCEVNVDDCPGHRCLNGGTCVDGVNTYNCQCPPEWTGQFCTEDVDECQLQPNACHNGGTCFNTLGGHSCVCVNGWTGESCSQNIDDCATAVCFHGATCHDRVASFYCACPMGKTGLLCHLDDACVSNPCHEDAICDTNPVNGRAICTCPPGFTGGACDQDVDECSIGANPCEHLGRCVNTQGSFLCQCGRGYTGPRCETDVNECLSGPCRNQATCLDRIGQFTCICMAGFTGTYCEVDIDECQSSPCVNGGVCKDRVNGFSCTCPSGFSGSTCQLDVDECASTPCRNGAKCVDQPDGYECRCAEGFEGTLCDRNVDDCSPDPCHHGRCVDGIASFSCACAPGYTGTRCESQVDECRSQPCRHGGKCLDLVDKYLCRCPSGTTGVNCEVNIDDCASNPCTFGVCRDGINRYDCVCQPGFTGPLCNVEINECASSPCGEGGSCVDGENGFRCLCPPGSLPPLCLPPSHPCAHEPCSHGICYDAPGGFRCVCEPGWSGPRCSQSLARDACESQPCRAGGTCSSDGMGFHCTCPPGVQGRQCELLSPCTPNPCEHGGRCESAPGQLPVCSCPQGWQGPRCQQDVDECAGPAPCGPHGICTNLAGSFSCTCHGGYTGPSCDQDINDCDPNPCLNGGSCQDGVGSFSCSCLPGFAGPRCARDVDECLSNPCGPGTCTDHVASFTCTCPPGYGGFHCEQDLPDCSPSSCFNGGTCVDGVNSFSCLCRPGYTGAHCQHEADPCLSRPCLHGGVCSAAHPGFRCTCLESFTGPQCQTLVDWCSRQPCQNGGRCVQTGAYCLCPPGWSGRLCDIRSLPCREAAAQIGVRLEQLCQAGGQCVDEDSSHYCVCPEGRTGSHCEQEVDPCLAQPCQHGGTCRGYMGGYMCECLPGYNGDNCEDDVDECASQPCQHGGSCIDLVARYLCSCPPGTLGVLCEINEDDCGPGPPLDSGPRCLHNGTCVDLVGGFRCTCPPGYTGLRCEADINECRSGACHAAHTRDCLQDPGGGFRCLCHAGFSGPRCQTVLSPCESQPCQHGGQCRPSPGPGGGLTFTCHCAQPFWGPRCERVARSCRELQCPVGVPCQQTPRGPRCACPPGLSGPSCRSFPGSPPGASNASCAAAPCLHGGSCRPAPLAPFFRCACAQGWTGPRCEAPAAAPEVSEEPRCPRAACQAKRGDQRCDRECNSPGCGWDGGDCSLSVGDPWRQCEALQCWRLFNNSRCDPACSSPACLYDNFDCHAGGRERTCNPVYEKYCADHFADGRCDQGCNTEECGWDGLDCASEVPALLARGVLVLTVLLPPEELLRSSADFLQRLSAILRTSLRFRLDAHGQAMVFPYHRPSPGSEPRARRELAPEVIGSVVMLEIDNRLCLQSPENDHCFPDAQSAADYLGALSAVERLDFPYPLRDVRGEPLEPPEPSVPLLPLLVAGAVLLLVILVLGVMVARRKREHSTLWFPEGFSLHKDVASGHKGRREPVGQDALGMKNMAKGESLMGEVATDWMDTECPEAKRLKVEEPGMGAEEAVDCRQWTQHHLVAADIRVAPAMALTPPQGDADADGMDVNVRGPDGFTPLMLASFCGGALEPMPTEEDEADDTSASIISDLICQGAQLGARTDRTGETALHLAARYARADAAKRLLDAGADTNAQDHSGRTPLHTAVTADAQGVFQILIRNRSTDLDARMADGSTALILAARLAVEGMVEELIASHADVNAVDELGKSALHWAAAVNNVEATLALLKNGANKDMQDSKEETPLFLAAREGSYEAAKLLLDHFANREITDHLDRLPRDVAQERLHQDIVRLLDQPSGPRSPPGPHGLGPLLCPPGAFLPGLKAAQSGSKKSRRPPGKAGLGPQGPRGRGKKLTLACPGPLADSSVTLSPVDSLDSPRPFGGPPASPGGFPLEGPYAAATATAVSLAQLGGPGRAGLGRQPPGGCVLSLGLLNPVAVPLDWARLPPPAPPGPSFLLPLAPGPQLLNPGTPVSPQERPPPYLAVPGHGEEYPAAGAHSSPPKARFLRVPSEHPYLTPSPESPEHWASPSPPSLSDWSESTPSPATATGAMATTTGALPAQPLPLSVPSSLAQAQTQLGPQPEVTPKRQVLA
Assay [20] can be described thus: probe aEGFR binding to arrayed compounds – biochemical, biotinylated probe, 635/667 nm fluorescence, primary screen (AID 1097).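 Further: probe is a biotinylated anti-EGFR antibody binding compounds printed on slides; score combines fluorescence near 667 nm and signal to noise of each spot.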 Particulars: small-molecule microarray, higher = more signal.

Activity calls are given as the source filed them.

`COC(=O)[C@H](C)NC(=O)CCC1CC(OC(=O)NCc2cccc3ccccc23)CC2(CCCC(COC(=O)NCC(c3ccccc3)c3ccccc3)O2)O1` (stereo not given in full): the composite z-score in assay [1] was -0.766; in assay [2], 0.233; in assay [3], -0.0092; in assay [4] it was 0.532; in [5] it was 1.23; in assay [6], 0.917. The composite z-score in [7] is 0.801; in assay [9], 0.157; in assay [10], -0.134; in [11], 1.48; in assay [15] it was 2.99; in [17] it was -0.166. Moreover, the results for the composite z-score in assay [18], in assay [19] and in assay [20] were 0.661, 1.09 and -0.0509, respectively. Besides, the z-score in assay [8] is 2.44 (inactive); in [12], -0.797 (inactive); in assay [13], 0.104 (inactive); in [14], -0.691 (inactive); in assay [16], 0.0609 (inactive).
Consider `CO[C@H]1COC(=O)[C@H](C)NC(=O)CC=C[C@@H](C)[C@H](OC)COC(=O)[C@@H](OCc2ccccc2)C=C[C@@H]1C`, for which the composite z-score in [1] was -0.628; in [2] it was 0.996; in assay [3], -0.0877; in assay [4] it was -0.299; in [5], -0.542; in assay [6], -0.954. Besides, the composite z-score was -1.45 in assay [7]; 0.0521 in [9]; -0.0994 in assay [10]; 0.269 in assay [11]; -0.986 in assay [15]; -0.166 in assay [17]. Also, the figures for the composite z-score in assay [18], in assay [19] and in assay [20] were 0.941, -0.458 and -0.15, respectively. Also, the z-score in [8] was -0.0754 (inactive); in [12], -0.365 (inactive); in assay [13], -0.123 (inactive); in [14] it was -0.118 (inactive); in [16] it was 0.786 (inactive).
Take `CO[C@@H]1COC(=O)CC=C[C@@H](C)[C@H](OC)COC(=O)[C@@H](C)COC(=O)CC=C[C@H]1C`: the composite z-score is -0.404 in assay [1]; 0.812 in assay [2]; 0.553 in assay [3]; -0.552 in [4]; -1.27 in assay [5]; -0.245 in assay [6]. In addition, the composite z-score in assay [7] was -0.844; in assay [9] it was -0.387; in [10] it was 0.312; in [11] it was 0.263; in assay [15], -0.915; in [17], -0.317. Moreover, the composite z-score is 0.496 in assay [18], -0.81 in assay [19] and -0.616 in assay [20]. Moreover, the z-score in assay [8] was -0.182 (inactive); in assay [12], 0.659 (inactive); in assay [13] it was -0.155 (inactive); in assay [14] it was 1.2 (inactive); in assay [16], 0.421 (inactive).
Turning to `CC(CCN1CCCc2nc(C)c(C)cc21)=NOC(C)CN1CCCCc2nc(C)c(C)cc21` (stereo not given), the composite z-score in [1] is -0.213; in [2], 0.854; in assay [3], 0.0766; in assay [4], 0.644; in assay [5] it was 1.51; in assay [6], 0.303. Further, the composite z-score amounted to 1.13 in assay [7]; 1.09 in assay [9]; 0.815 in assay [10]; 1.49 in [11]; 1.22 in assay [15]; 0.0012 in [17]. The results for the composite z-score in assay [18], in [19] and in [20] were 0.923, 1.08 and 0.406, respectively. Further, the z-score in [8] is 1.21 (inactive); in assay [12], -0.415 (inactive); in assay [13], 0.435 (inactive); in assay [14], 0.837 (inactive); in [16], 0.597 (inactive).
As for `CCOC(=O)NN=C1C[C@@H](O)[C@@H](O)[C@@H]2[C@@H]3C(=O)N(c4ccc(F)cc4F)C(=O)[C@@H]3CC[C@@H]12`, the composite z-score is -0.333 in [1]; 0.415 in [2]; -0.0659 in [3]; 0.281 in assay [4]; 0.493 in assay [5]; 0.594 in assay [6]. Further, the composite z-score in [7] is -0.0454; in assay [9], 0.627; in assay [10], 0.0139; in [11], -0.009; in assay [15], 0.0129; in [17] it was -0.0347. Further, the composite z-score is 0.139 in [18], 0.578 in assay [19] and -0.124 in [20]. Besides, the z-score in [8] is -0.248 (inactive); in assay [12] it was 0.517 (inactive); in assay [13], 0.733 (inactive); in assay [14] it was -0.0512 (inactive); in assay [16], 0.783 (inactive).
